Test results: PubChem BioAssay AID588405 (Sanford-Burnham Center for Chemical Genomics, 2011)
The whole screen tested about 360,000 compounds, of which about 6,200 (1.7%) were called active. For the sample, actives were picked, then their nearest neighbours and some compounds at random. A number with no mark means an inactive call.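 How the source made its calls: active means inhibition of at least 50% at 20 µM; inactive means the rest.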

Test: inhibition of PEG-3 promoter activity – cell-based, HeLa, luciferase luminescence, primary screen (AID 588405)
Details: HeLa PEG-Prom luciferase reporter, overnight, at 20 µM, active compounds read high

Row | Structure (SMILES) | inhibition
1 | Cc1c(-c2ccccc2)n[nH]c1C(=O)N=Nc1c(O)[nH]c2ccccc12 | -126%
2 | COc1ccc(-c2nc(N)ncc2-c2ccc(Cl)cc2)c(O)c1 | 53.7% (active)
3 | CCN1CCCC1CNC(=O)c1cc2cc(OC)c(OC)cc2[nH]1 (configuration not stated) | 18%
4 | O=C(NN=Cc1ccc2c(c1)CCC2)c1ccccc1O | -215%
5 | Cc1cccc2nc(CSc3nc4[nH]ncc4c(=O)n3-c3cccc(Cl)c3)cc(=O)n12 | 38.6%
6 | Cc1c(-c2ccccc2)nc(N)c(C#N)c1-c1cccs1 | 12.9%
7 | CC1CN(Cc2ccccc2)C(=S)NC1=O (configuration not stated) | -2.37%
8 | Cc1sc2ccccc2c1CNC[C@H]1O[C@@H](n2ccc(=O)[nH]c2=O)[C@H](O)[C@@H]1O | -4.81%
9 | CC1(C(=O)NCc2ccc3c(c2)OCO3)CCN1C(=O)Cc1cccs1 (configuration not stated) | -1.89%
10 | COc1ccc(C2CC(c3ccccc3)=NN2C(=O)c2ccc(Cl)c([N+](=O)[O-])c2)cc1 (configuration not stated) | 72.4% (active)
11 | S=C(NCCCc1cnc[nH]1)NCCCN(Cc1ccc(Cl)c(Cl)c1)c1ccc(Br)cn1 | 98.4% (active)
12 | Cc1nc2scc(-c3cccs3)c2c(=O)n1N | 3.36%
13 | CN(Cc1ccccc1F)C(=O)C(Cc1ccccc1)NC(=O)c1ccccc1 (configuration not stated) | 53.2% (active)
14 | CCOC(=O)c1ccn(S(=O)(=O)c2ccc(C)cc2)c1-c1ccccc1 | -0.12%
15 | CCCNC(=O)C1(C)CCN(C(=O)c2ccccc2OC(F)(F)F)C1 (configuration not stated) | -13.6%
16 | CC(C(=O)NC1CCS(=O)(=O)C1)N1C(=O)/C(=C/c2ccc(Cl)cc2)SC1=S (configuration not stated) | -7.3%
17 | CCCNC(=S)N1CCC(NC(=O)C23CC4CC(CC(C4)C2)C3)CC1 | 8.28%
18 | OCCC1CN(Cc2cccc(OC3CCCC3)c2)CCN1Cc1ccsc1 (configuration not stated) | 18.8%
19 | CC(C)C[C@H]1CNC(=S)N1C[C@H]1CCCN1C[C@H](Cc1ccc(O)cc1)N1C[C@H](Cc2ccc(O)cc2)N(CC2CCCCC2)C1=S | 99.5% (active)
20 | COc1ccc(NS(=O)(=O)c2cc3c(cc2C)N(C(C)=O)CCO3)cc1 | 9.24%
21 | Cc1ccc(CNC(=O)c2cccnc2Cl)cc1 | -0.53%
22 | COCCNc1nc(Nc2ccccc2Cl)c2sc(-c3ccccc3)cc2n1 | 5.82%

Row | Structure (SMILES) | inhibition
23 | OCCc1ccc(NCCc2ccco2)cc1 | -123%
24 | CCN(CC)C(=O)CC(c1ccc2c(c1)OCO2)c1c(OC)cc(OC)c2c(-c3ccccc3)cc(=O)oc12 (configuration not stated) | 7.97%
25 | O=C1NC[C@@H](c2ccccc2)OC(=O)[C@H](Cc2ccc(F)cc2)CC/C=C/C[C@H]1CC(=O)N(CCO)Cc1ccccc1 | 54.9% (active)
26 | C/C(=N\Nc1nc(Nc2ccccc2)nc(N2CCOCC2)n1)c1cccs1 | 7.28%
27 | CN(C)CCNC(=O)/C(=C/c1cccc([N+](=O)[O-])c1)NC(=O)c1ccccc1 | 7.34%
28 | Cc1cccc(C)c1Cn1c(C)c(C(=O)NCc2cccc(Cl)c2)sc1=O | 0.34%
29 | CC(=O)c1ccc(Nc2nc(C(N)c3ccccc3Cl)cs2)cc1 (configuration not stated) | -22.8%
30 | CN(CCO)c1ccc(/C=N/Nc2nncc3ccccc23)cc1 | 63.9% (active)
31 | COc1cccc(-c2cnc3c(NC(C)=O)cc(-c4cc(F)ccc4OC)cn23)c1 | 23.8%
32 | C=CCn1c2c(c3ccccc31)CCC2 | 2.5%
33 | O=C(N/N=C\c1ccc(Br)cc1)c1ccc(Cn2cccn2)o1 | -62.6%
34 | COc1ccc(CN(C)C(=O)c2cc(-c3ccc(C)cc3C)nc3ccccc23)c(OC)c1OC | 75.3% (active)
35 | O=C(NCCN1CCOCC1)c1ccccc1N1C(=O)[C@@H]2Cc3c([nH]c4ccccc34)C(c3cccc(Cl)c3)N2C1=O (some centres not stated) | 20.3%
36 | Cc1nn(CC(=O)NCCc2ccccc2)c(=O)c2cc3occc3n12 | -8.09%
37 | CCCNC(=O)C1(C)CCN1C(=O)Cc1ccc(-c2ccccc2)cc1 (configuration not stated) | -9.6%
38 | CN(C)C(=S)Nc1ccc(Br)cc1Cl | 4.24%
39 | O=C(NCc1cccc(C(F)(F)F)c1)c1ccc2sc(COCCO)nc2c1 | -51.8%
40 | CCN(CC)CCC(c1cc(OC)c(OC)c(OC)c1)c1c(OC)cc(OC)c2c(-c3ccccc3)cc(=O)oc12 (configuration not stated) | 27.4%
41 | O=C(Nc1cc(Br)ccc1F)c1nc[nH]c1C(=O)NCc1ccccc1 | 2.41%
42 | COc1ccc(C2=Nc3ccccc3NC(=O)C2N(C(=O)c2cc3ccccc3[nH]2)c2ccccc2)cc1 (configuration not stated) | -169%
43 | CSCC[C@H](NC(=O)CCCn1nnc2ccccc2c1=O)C(=O)O | 4.76%
44 | COc1ccc(NC(=O)C(C)SCc2ccccc2)cc1 (configuration not stated) | -27.6%

Row | Structure (SMILES) | inhibition
45 | CC(=O)Nc1cncc(-c2ccccc2CO)n1 | 7.63%
46 | CC1(C(=O)NS(=O)(=O)c2cccc(OC(F)F)c2)CCN1C(=O)COc1ccc(Cl)cc1 (configuration not stated) | -1.93%
47 | CN(C)CCCOc1ccc(-c2ccc3nccn3c2)cn1 | -2.16%
48 | Cc1cc(NC(=O)CSc2nc(C(C)C)nc3sc4c(c23)CCC(C)C4)no1 (configuration not stated) | -3.65%
49 | CC(=O)c1ccc(Nc2nc(C(N)c3ccccc3)cs2)cc1 (configuration not stated) | -58.5%
50 | CCOc1ccc(Nc2nc(Cl)nc(N3CCN(c4ccc(OC)cc4)CC3)n2)cc1 | 22.4%
51 | O=C(CC[C@H]1O[C@@H](n2ccc(=O)[nH]c2=O)[C@H](O)[C@@H]1O)N[C@H](Cc1ccccc1)C(=O)NCc1ccco1 | 8.94%
52 | OCCCNc1nccc(-c2cc(Nc3cccc(Cl)c3)ncn2)n1 | 97.8% (active)
53 | Cc1nn(-c2ccccc2)c(Cl)c1/C=N/NC(=O)c1nn(C)cc1[N+](=O)[O-] | -116%
54 | COCc1cccc(-c2csc(C(O)c3ccc(F)cc3)n2)c1 (configuration not stated) | -120%
55 | CCn1c(CC(=O)Nc2ccc(C)cc2)nnc1SCC(=O)Nc1nc(C)cs1 | -10.4%
56 | Cc1cccc(-n2ncc3c(=O)[nH]c(SCC(=O)Nc4cc(C)on4)nc32)c1 | 15.5%
57 | O=[N+]([O-])c1cc(S(=O)(=O)Nc2cccc(Cl)c2)ccc1N=Nc1c(O)[nH]c2ccccc12 | 65.1% (active)
58 | COc1cc(OC)cc(-c2sc3ccc(OC)cc3c2-c2ccc3cc[nH]c3c2)c1 | 2.15%
59 | COc1cc(C(O)c2nc(-c3cnn(C)c3)cs2)ccc1F (configuration not stated) | 9.83%
60 | C=CC[C@@H](CC(=O)N[C@@H](CO)Cc1ccccc1)C(=O)N[C@H](COC(=O)[C@H](CC=C)CC(=O)OC(C)(C)C)Cc1ccccc1 | 59.8% (active)
61 | C/C(=N/Nc1nc(-c2ccccc2)c(CC(=O)O)s1)c1ccccc1 | -245%
62 | CNc1cc(-c2c(OC)cccc2OC)ncn1 | -4.17%
63 | CCOC(=O)c1c(C)[nH]c2c1-c1ccccc1C(=O)C2=O | 108% (active)
64 | COc1ccc(S(=O)(=O)NC(=O)C2(C)CCN2C(=O)c2ccccc2CCc2ccccc2)cc1 (configuration not stated) | -1.34%
65 | COc1ccc(CCn2ccc(O)c(Cc3ccc(Cl)cc3Cl)c2=O)cc1OC | 6.97%
66 | CCOc1ccc(CCN2C(=S)N([C@@H](CC(C)C)CN3CCC[C@@H]3CN3C(=S)NC[C@@H]3Cc3ccc(O)cc3)C[C@@H]2Cc2ccc(O)cc2)cc1 | 14.3%

Row | Structure (SMILES) | inhibition
67 | COc1ccc2cc(C(=O)NCC3CCCO3)[nH]c2c1 (configuration not stated) | -95.8%
68 | CCOC(=O)/C=c1\s/c(=C\c2ccc(C#N)cc2)c(=O)n1CC(=O)Nc1cccc(C)c1C | 57.2% (active)
69 | c1ccc2cc3c(NCCN4CCOCC4)ccnc3cc2c1 | 69.5% (active)
70 | O=C(Nc1nnc(-c2ccc(F)cc2)s1)c1c(F)cccc1Cl | -27.2%
71 | O=C(CCl)Nc1ccc(Sc2ccc(NC(=O)CCl)cc2)cc1 | 99.8% (active)
72 | Cc1cc(=O)oc2c3c(cc(OCC(=O)NCC(O)c4ccccc4)c12)OC(C)(C)CC3 (configuration not stated) | 12.4%
73 | CC(=O)Nc1ccc(Nc2c3ccccc3nc3ccccc23)cc1 | 106% (active)
74 | CCCOc1ccc(/C=N/NC(=O)C2CC2)c(OCCC)c1 | -4.16%
75 | Cc1nnc(N/N=C/c2ccccn2)[nH]c1=O | 62% (active)
76 | O=[N+]([O-])c1ccc(CN2CC(N3CC=CC3)CS2(=O)=O)cc1 (configuration not stated) | -12%
77 | CC1(C(=O)NS(=O)(=O)c2ccc3ccccc3c2)CCN1C(=O)C1(c2ccc(Cl)cc2)CCC1 (configuration not stated) | -9.9%
78 | CCS(=O)(=O)N1CCC(C(=O)N2CCN(c3ccccc3)CC2)CC1 | -2.59%
79 | CCNC(=O)C1(C)CCCN(C(=O)c2ccc3ccccc3n2)C1 (configuration not stated) | -7.45%
80 | Cc1nc2c(OCc3ccc(Cl)cc3)cccn2c1N(C)Cc1cccs1 | 6.73%
81 | Cc1ccc(-c2nc3ccc(Br)cn3c2Cc2ccccc2C(F)(F)F)cc1 | -138%
82 | Cc1sc2ncn(CC(=O)NCCCC(=O)N(C)Cc3ccccc3)c(=O)c2c1C | 8.27%
83 | NC(=O)c1ccc(NC(=O)COC(=O)C(Cc2ccccc2)NC(=O)c2ccccc2)cc1 (configuration not stated) | -2.3%
84 | O=C(Nc1cccc(O)c1)c1ccc(C(=O)c2ccccc2)o1 | -268%
85 | COc1ccc(/C=C/C(=O)c2c(O)cc(OC)cc2OC)cc1 | -132%
86 | COc1ccc(S(=O)(=O)NC(=O)C2(C)CCN2C(=O)COc2ccc(Cl)cc2)cc1 (configuration not stated) | 0.32%
87 | O=C(NCc1cccnc1)c1ccc2nc([C@@H]3O[C@H](CO)[C@H](O)[C@H](O)[C@H]3O)[nH]c2c1 | 15.8%
